Assay [1] concerns the target NAD(+) hydrolase SARM1 (Homo sapiens) (UniProt Q6SZW1). As to the kind of experiment: SARM1 TIR NADase inhibitors, cell lysate, NAD-Glo luminescence (AID 1508614;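 active = compound whose remaining NAD level is above about 45 nM, limit read from the data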;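 also: higher remaining NAD means stronger inhibition of SARM1 NADase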). Particulars: SAM-TIR HEK293T lysate NADase, at 1 µM, stronger effect = higher value.
In assay [2] the target is Mitogen-activated protein kinase 7 (Homo sapiens) (UniProt Q13164). As to the kind of experiment: ERK5 transactivation activators in reporter cells, primary screen, cell-based, HTS (AID 1508626;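 active = luciferase signal above three times the same-plate solvent-only control wells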;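 also: luciferase driven by Gal4-ERK5 fusion binding five Gal4 sites before minimal TATA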). Particulars: HeLa Gal4-ERK5 transactivation, 18 h, at 5 µM, stronger effect = higher value.
Chain of Mitogen-activated protein kinase 7 (Homo sapiens) (Q13164 whole entry, looked up, the tested form may be a part): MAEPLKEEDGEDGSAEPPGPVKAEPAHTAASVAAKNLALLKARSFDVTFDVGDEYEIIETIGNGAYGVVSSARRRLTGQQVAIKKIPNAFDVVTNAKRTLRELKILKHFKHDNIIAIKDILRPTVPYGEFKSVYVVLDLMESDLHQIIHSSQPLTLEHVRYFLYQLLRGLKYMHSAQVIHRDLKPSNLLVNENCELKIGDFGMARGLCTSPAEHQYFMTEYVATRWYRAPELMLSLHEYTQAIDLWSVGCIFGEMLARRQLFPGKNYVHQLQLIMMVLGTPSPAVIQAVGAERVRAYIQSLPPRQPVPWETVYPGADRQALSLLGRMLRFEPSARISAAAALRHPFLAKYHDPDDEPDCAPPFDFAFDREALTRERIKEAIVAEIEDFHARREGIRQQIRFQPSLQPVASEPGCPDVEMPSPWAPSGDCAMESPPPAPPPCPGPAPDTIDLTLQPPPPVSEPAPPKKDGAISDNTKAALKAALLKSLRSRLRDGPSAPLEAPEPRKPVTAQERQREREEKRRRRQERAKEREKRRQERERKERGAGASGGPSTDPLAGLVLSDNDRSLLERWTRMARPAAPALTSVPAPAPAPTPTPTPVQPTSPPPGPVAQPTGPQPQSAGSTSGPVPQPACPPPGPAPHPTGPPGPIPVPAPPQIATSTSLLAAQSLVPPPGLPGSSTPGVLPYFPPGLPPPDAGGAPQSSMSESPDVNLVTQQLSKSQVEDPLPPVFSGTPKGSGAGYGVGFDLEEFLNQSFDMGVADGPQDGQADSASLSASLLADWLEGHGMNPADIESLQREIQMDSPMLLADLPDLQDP
Assay [3] can be described thus: survival rescue of mitochondrial mutant cells in low glucose, primary screen, MELAS cybrids, Rieske KO mouse fibroblasts, CellTiter-Glo (AID 1508586).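 Also: z relative to plate mean and SD of compound and empty wells.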 A general note: In ATP-based viability assays light output follows the ATP content of the culture.
Assay [4] can be described thus: viability rescue of complex I mutant cybrids, primary screen, cell-based, galactose medium, ATP luminescence (AID 1645843;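 active = z-score of at least 1.8 in each of two replicates, scored against plate mean and spread of sample wells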;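 also: positive z means more ATP and so rescue of galactose-driven cybrid death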). Particulars: complex I mutant cybrid cells, 72 h, stronger effect = higher value.
Setting [5] is: MELAS cybrid survival, CellTiter-Glo 48 h, stronger effect = higher value.
Where [6] appears, read: Rieske KO mouse fibroblast survival, CellTiter-Glo 72 h.

Our source for the remaining NAD, luciferase signal and z-score values is PubChem BioAssay.

“And” between values parts separate entries of the source, which are not always exact repeats. Identical values can stand only once. More than one record can exist for a structure, and the calls need not agree. The source made the active and inactive calls.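 The calls were made as follows, unless noted: active = mean z-score across replicates of 1.96 or higher in either the MELAS or the Rieske mutant cell line; inactive = the rest.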

Chain of NAD(+) hydrolase SARM1 (Homo sapiens) (Q6SZW1 whole entry, looked up, the tested form may be a part): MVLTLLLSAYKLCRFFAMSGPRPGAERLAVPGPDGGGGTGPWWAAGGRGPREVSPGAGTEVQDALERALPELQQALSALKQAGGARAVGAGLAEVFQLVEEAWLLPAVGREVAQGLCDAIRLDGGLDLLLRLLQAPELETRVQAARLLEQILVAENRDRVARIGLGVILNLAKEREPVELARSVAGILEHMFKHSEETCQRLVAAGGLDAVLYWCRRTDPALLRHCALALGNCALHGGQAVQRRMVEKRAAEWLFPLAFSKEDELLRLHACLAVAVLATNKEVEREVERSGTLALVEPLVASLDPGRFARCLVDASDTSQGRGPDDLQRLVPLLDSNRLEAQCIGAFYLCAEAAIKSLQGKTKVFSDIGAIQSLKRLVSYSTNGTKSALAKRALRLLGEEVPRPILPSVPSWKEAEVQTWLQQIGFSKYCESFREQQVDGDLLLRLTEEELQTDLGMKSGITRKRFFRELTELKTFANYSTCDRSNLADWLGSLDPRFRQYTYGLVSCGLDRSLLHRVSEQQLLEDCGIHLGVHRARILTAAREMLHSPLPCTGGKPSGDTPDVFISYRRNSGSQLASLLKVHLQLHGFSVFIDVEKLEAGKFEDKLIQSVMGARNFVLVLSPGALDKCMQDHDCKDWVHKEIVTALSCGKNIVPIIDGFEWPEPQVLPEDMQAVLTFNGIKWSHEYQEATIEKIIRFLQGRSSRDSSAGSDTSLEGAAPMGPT

Take `CC(C)(C)CC(C)(C)c1ccc(O)c(Cc2ccc(Cl)cc2Cl)c1`: the remaining NAD in assay [1] was 10 nM (inactive). In assay [2], the luciferase signal is 52 AU (inactive).
On to `O=C(CCCN1CCN(c2ccccn2)CC1)c1ccc(F)cc1`, for which the z-score in assay [3] (setting [5]) is -0.275 (inactive) and -0.83 (inactive) and 0.232 (inactive); in assay [3] (setting [6]), -0.169 and 0.0955 and 0.456; in assay [4], -0.625 (inactive). Also, the remaining NAD in assay [1] was 10 nM (inactive). In addition, the luciferase signal in assay [2] is 92 AU (inactive).
On to `CCCCCCCCCCCCCCCCCCOCC(O)CO` (stereo not given), for which, in assay [2], the luciferase signal is 152 AU (inactive).
As for `COC(=O)C1=C(C)NC(C)=C(C(=O)OCC(C)C)C1c1ccccc1[N+](=O)[O-]` (stereo not given), the z-score in assay [3] (setting [5]) is -0.516 (inactive) and 0.43 (inactive) and -1.18 (inactive); in assay [3] (setting [6]), 0.274 and 1.45 and 0.961; in assay [4] it was -1.86 (inactive) and -2 (inactive). In assay [1], the remaining NAD was 10 nM (inactive). Besides, the luciferase signal in assay [2] is 72 AU (inactive).
Take `CCCCCCOc1ccccc1C(N)=O`: the remaining NAD in assay [1] is 10 nM (inactive). Moreover, in assay [2], the luciferase signal was 48 AU (inactive).
The corresponding values for `O=C1O[C@H](CO)[C@@H](O)[C@H](O)[C@H]1O` are 10 nM (inactive) and 16 AU (inactive).
For the molecule `Nc1ccc(O)c(C(=O)O)c1`, the z-score in assay [3] (setting [5]) was -0.293 (inactive) and -0.757 (inactive) and 0.532 (inactive); in assay [3] (setting [6]), 0.059 and -0.214 and -0.391; in assay [4], 0.62 (inactive) and 0.46 (inactive). The remaining NAD in assay [1] was 10 nM (inactive). Moreover, the luciferase signal in assay [2] is 48 AU (inactive).
Turning to `C[C@@H]1C[C@H]2[C@@H]3CCC4=CC(=O)C=C[C@]4(C)[C@@]3(F)[C@@H](O)C[C@]2(C)[C@H]1C(=O)CO`, the remaining NAD in assay [1] is 10 nM (inactive). Also, in assay [2], the luciferase signal is 32 AU (inactive).
`CC(=O)OCC(=O)[C@H]1CC[C@H]2[C@@H]3CCC4=CC(=O)CC[C@]4(C)[C@H]3CC[C@]12C`: the remaining NAD in assay [1] was 10 nM (inactive). Further, in assay [2], the luciferase signal was 60 AU (inactive).
As for `Oc1cc(O)c2c(c1)O[C@H](c1ccc(O)c(O)c1)[C@H](O)C2`, in assay [2], the luciferase signal is 20 AU (inactive).
Turning to `Cc1ncc([N+](=O)[O-])n1CC(O)CCl` (stereo not given), the z-score in assay [3] (setting [5]) was -0.127 (inactive) and -0.079 (inactive); in assay [3] (setting [6]) it was -0.152 and -0.097; in assay [4], 0.42 (inactive). For the same molecule, the remaining NAD in assay [1] was 10 nM (inactive). In assay [2], the luciferase signal is 36 AU (inactive).
`C[C@@H]1C[C@H]2[C@@H]3CCC4=CC(=O)C=C[C@]4(C)[C@@]3(F)[C@@H](O)C[C@]2(C)[C@@]1(O)C(=O)COP(=O)(O)O`: the remaining NAD in assay [1] is 10 nM (inactive). Moreover, the luciferase signal in assay [2] is 32 AU (inactive).
Consider `CCc1nn(CCCN2CCN(c3cccc(Cl)c3)CC2)c(=O)n1CCOc1ccccc1`, for which the z-score in assay [3] (setting [5]) is -0.135 (inactive) and 0.202 (inactive); in assay [3] (setting [6]), -0.202 and -0.42; in assay [4], -1.88 (inactive) and -0.63 (inactive) and -2.48 (inactive). The remaining NAD in assay [1] is 10 nM (inactive).
As to `O=C(O)[C@@H](O)[C@H](O)[C@H](O)[C@@H](O)C(=O)O`, the luciferase signal in assay [2] is 52 AU (inactive).
As for `CC(=O)OCC(=O)NCCCOc1cccc(CN2CCCCC2)c1`, the z-score in assay [3] (setting [5]) was -0.52 (inactive) and 0.36 (inactive) and 0.133 (inactive); in assay [3] (setting [6]) it was -0.102 and 0.209 and -1.07; in assay [4], 0.45 (inactive) and 0.22 (inactive). For the same molecule, in assay [1], the remaining NAD is 10 nM (inactive).
Take `CC(=O)Oc1c(C)c(C)c2c(c1C)CC[C@@](C)(CCC[C@H](C)CCC[C@H](C)CCCC(C)C)O2`: the remaining NAD in assay [1] is 10 nM (inactive).
As to `N[C@@H](CCC(=O)N[C@@H](CS)C(=O)NCC(=O)O)C(=O)O`, the remaining NAD in assay [1] was 22 nM (inactive). In assay [2], the luciferase signal is 68 AU (inactive).
`Oc1ccc(Cl)cc1Cc1cc(Cl)ccc1O`: in assay [1], the remaining NAD was 10 nM (inactive). Further, in assay [2], the luciferase signal was 72 AU (inactive).
On to `CN1CCC[C@@H]1CCO[C@](C)(c1ccccc1)c1ccc(Cl)cc1`, for which the z-score in assay [3] (setting [5]) is -0.745 (inactive) and -0.186 (inactive); in assay [3] (setting [6]) it was 0.0285 and -0.556; in assay [4], -0.775 (inactive) and -1.7 (inactive). In addition, in assay [1], the remaining NAD is 10 nM (inactive). Further, in assay [2], the luciferase signal is 32 AU (inactive).
As for `Nc1ccc(N=Nc2ccccc2)c(N)n1`, the z-score in assay [3] (setting [5]) is 3.05 (active) and 0.049 (inactive) and 2.48 (active); in assay [3] (setting [6]) it was 0.473 and -0.21 and 1.1; in assay [4], -0.225 (inactive). For the same molecule, in assay [1], the remaining NAD was 10 nM (inactive). Moreover, in assay [2], the luciferase signal is 464 AU (active).
On to `CC(=O)Nc1cccc(O)c1`, for which, in assay [1], the remaining NAD was 10 nM (inactive). Moreover, the luciferase signal in assay [2] is 64 AU (inactive).
The matching figures for `O=C1OCCN1/N=C/c1ccc([N+](=O)[O-])o1`: 10 nM (inactive) and 56 AU (inactive).
With `O=c1[nH]cnc2c1ncn2[C@@H]1O[C@H](CO)[C@@H](O)[C@H]1O`, the remaining NAD in assay [1] is 10 nM (inactive). In assay [2], the luciferase signal was 44 AU (inactive).
The corresponding values for `CC(=O)OCC(=O)[C@@]1(O)[C@H](OC(C)=O)C[C@H]2[C@@H]3CCC4=CC(=O)C=C[C@]4(C)[C@@]3(F)[C@@H](O)C[C@@]21C` are 10 nM (inactive) and 96 AU (inactive).
As to `CCO/C([O-])=N/c1c[n+](N2CCOCC2)no1`, the z-score in assay [3] (setting [5]) is 0.408 (inactive) and -0.37 (inactive); in assay [3] (setting [6]), 0.123 and -0.771; in assay [4], 0.905 (inactive) and 0.425 (inactive). The remaining NAD in assay [1] is 10 nM (inactive). For the same molecule, the luciferase signal in assay [2] was 56 AU (inactive).
In the case of `COc1ccc2cc1Oc1ccc(cc1)C[C@H]1c3c(cc4c(c3Oc3cc5c(cc3OC)CCN(C)[C@@H]5C2)OCO4)CCN1C`, the remaining NAD in assay [1] is 10 nM (inactive). Also, the luciferase signal in assay [2] was 212 AU (inactive).
Take `COc1ccccc1OCC(O)CO` (stereo not given): the z-score in assay [3] (setting [5]) is -0.233 (inactive) and 0.795 (inactive) and 1.3e-05 (inactive); in assay [3] (setting [6]), -0.0145 and 0.521 and -0.435; in assay [4] it was 0.37 (inactive). Also, in assay [1], the remaining NAD was 10 nM (inactive). Besides, the luciferase signal in assay [2] is 160 AU (inactive).
With `COC(=O)[C@@H](N)CS`, in assay [1], the remaining NAD is 10 nM (inactive). The luciferase signal in assay [2] is 52 AU (inactive).
